Source: the supplement of paper PMC6555819

Legend:
Assay in all cases: PBM binding z-score (relative to random genomic background probes); higher = stronger binding; sequences stand for … in GC…GCGATTGACAGCGTAGAATGAAGG
[1] = system: FXR:RXRa (NR concentration 270 nM, RXRa partner concentration 90 nM)
In short: (§1)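 Binding z-scores take random background probes as their reference. They come from custom Agilent 4×180K protein-binding microarrays incubated 1 h with ligand-free nuclear receptor dimers, with antibodies against each partner (one per run) detecting binding. Scanned fluorescence was regression-normalized.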

[2] = system: LXRa:RXRa (NR concentration 270 nM, RXRa partner concentration 90 nM)
In short: as §1

[3] = system: LXRa homodimer (NR concentration 270 nM)
In short: as §1

[4] = system: LXRb:RXRa (NR concentration 270 nM, RXRa partner concentration 90 nM)
In short: as §1

[5] = system: LXRb homodimer (NR concentration 270 nM)
In short: as §1

[6] = system: PPARa:RXRa (NR concentration 270 nM, RXRa partner concentration 90 nM)
In short: as §1

[7] = system: PPARg:RXRa (NR concentration 180 nM, RXRa partner concentration 90 nM)
In short: as §1

[8] = system: PPARg:RXRa 270nM:90nM, anti-RXR (NR concentration 270 nM, RXRa partner concentration 90 nM)
In short: as §1

[9] = system: PPARg:RXRa 30nM:10nM, anti-RXR (NR concentration 30 nM, RXRa partner concentration 10 nM)
In short: as §1

[10] = system: PPARg:RXRa 90nM:30nM, anti-RXR (NR concentration 90 nM, RXRa partner concentration 30 nM)
In short: as §1

[11] = system: PPARg:RXRa DBDmut IVT, anti-RXR (DBD mutation: RXRa K156A/R161A, NR concentration 270 nM, RXRa partner concentration 90 nM)
In short: as §1

[12] = system: PPARg:RXRa IVT, anti-PPARg (NR concentration 270 nM, RXRa partner concentration 90 nM)
In short: as §1

[13] = system: PPARg DBDmut:RXRa IVT, anti-PPARg (DBD mutation: PPARg1 K132A/R137A, NR concentration 270 nM, RXRa partner concentration 90 nM)
In short: as §1

[14] = system: PPARg DBDmut IVT, anti-PPARg (DBD mutation: PPARg1 K132A/R137A, NR concentration 270 nM)
In short: as §1

[15] = system: PPARg homodimer (NR concentration 180 nM)
In short: as §1

[16] = system: PXR:RXRa (NR concentration 270 nM, RXRa partner concentration 90 nM)
In short: as §1

[17] = system: PXR homodimer (NR concentration 270 nM)
In short: as §1

[18] = system: RARa:RXR (NR concentration 270 nM, RXRa partner concentration 90 nM)
In short: as §1

[19] = system: RARa homodimer (NR concentration 270 nM)
In short: as §1

[20] = system: RARb:RXRa (NR concentration 270 nM, RXRa partner concentration 90 nM)
In short: as §1

| Sequence | PBM binding z-score [1] | PBM binding z-score [2] | PBM binding z-score [3] | PBM binding z-score [4] | PBM binding z-score [5] | PBM binding z-score [6] | PBM binding z-score [7] | PBM binding z-score [8] | PBM binding z-score [9] | PBM binding z-score [10] | PBM binding z-score [11] | PBM binding z-score [12] | PBM binding z-score [13] | PBM binding z-score [14] | PBM binding z-score [15] | PBM binding z-score [16] | PBM binding z-score [17] | PBM binding z-score [18] | PBM binding z-score [19] | PBM binding z-score [20] |
| --- | --- | --- | --- | --- | --- | --- | --- | --- | --- | --- | --- | --- | --- | --- | --- | --- | --- | --- | --- | --- |
| AGGATGAGGTTAAGATCAGGGAAACAGAATACAT | 2.5 | 2.06 | 0.0836 | 2.16 | 0.492 | 3.06 | 1.63 | 1.38 | 0.783 | 1.01 | -0.114 | 0.973 | 0.72 | 0.516 | 1.27 | 1.56 | 1.2 | 1.9 | 1.63 | 2.1 |
| AGTCAAAGTTCACTAGTTAACGTAAGATTCAGCT | 5.06 | 5.13 | 2.97 | 2.92 | 1.03 | 4.06 | 5.33 | 5.73 | 2.56 | 4.89 | 0.662 | 2.31 | 1.15 | 0.981 | 2.52 | 4.28 | 3.24 | 2.94 | 1.15 | 4.76 |
| TCTAGCAGGCCAGAGGGTCCCTCAAGAGGTACGG | -1.21 | -0.594 | -0.832 | -1.08 | -1.75 | -0.293 | 0.254 | 1.14 | 1.15 | 0.873 | 0.4 | -0.351 | -0.654 | -1.83 | -0.97 | -0.673 | -1.06 | -0.482 | -1.2 | -0.136 |
| AGAATGAGGTTATACGTATATCAGGGAAGAAAGT | 2.23 | 2.1 | 0.245 | 2.04 | 0.468 | 3.47 | 2.58 | 2.29 | 1.04 | 1.85 | 2.88 | 2.25 | 1.21 | 1.56 | 1.21 | 1.45 | 0.473 | 1.92 | 0.666 | 1.44 |
| CGAACGAGGGCATGAGGTGATAGCAAATGCCGAT | 0.82 | 0.474 | -0.458 | 0.317 | -0.998 | 2.05 | 2.27 | 2.23 | 0.483 | 1.49 | 3.25 | 3.37 | 0.644 | -0.341 | 0.574 | 0.422 | -0.352 | 1.16 | 0.0615 | 2.26 |
| ATCGAAAGGTCGACGAGGTGAGTACACACCGTTT | 4.47 | 3.65 | 0.0409 | 2.84 | 0.25 | 4.44 | 2.84 | 3.38 | 1.11 | 2.41 | 0.467 | 2.23 | 0.931 | 1.06 | 1.57 | 3.19 | 0.753 | 3.6 | 0.262 | 3.82 |
| TCTATTAGTTGATCAGGGCAACCGAAACAGCGGA | 0.646 | 0.456 | 0.302 | 0.505 | 0.641 | 0.282 | 0.218 | 2.02 | 3.78 | 2.67 | 2.16 | 0.972 | 0.672 | 0.797 | 0.546 | 0.5 | 0.292 | 0.362 | 0.492 | 0.954 |
| CCTTACGAGTCAAGGTTATAGCACGGGTGGTACG | 0.585 | 0.946 | -0.0296 | 0.739 | 0.332 | 1.28 | 0.716 | 0.135 | -0.0857 | -0.0269 | -0.121 | 0.156 | -0.0742 | -0.146 | 1.14 | 0.823 | 0.506 | 0.888 | 0.784 | 1.07 |
| CCAGACAGGTGAAAGGAAACTCAGTCTGGTACGC | -0.00156 | -0.109 | -0.46 | -0.0929 | -0.489 | 0.52 | 0.81 | 1 | -0.0154 | 0.657 | 1.07 | 0.474 | -0.232 | -0.58 | 0.283 | -0.274 | -0.261 | 0.0734 | -0.148 | 0.522 |
| ATCTCTAGGTAAAGTTCAGTGACAGATCGATAGA | 1.17 | 2.06 | 1.97 | 1.27 | 1.26 | 2.36 | 3.41 | 4.29 | 2.51 | 4.24 | 2.61 | 2.57 | 1.53 | 2.1 | 2.05 | 2.12 | 2.52 | 1.43 | 2.08 | 2.75 |
| CTCGAAAGGTCGGTTGGGGTGAGTATACGGATAA | 3.34 | 2.38 | 0.622 | 2.86 | 1.41 | 3.38 | 0.807 | 1.47 | 0.13 | 0.958 | 0.404 | 1.47 | 0.0444 | 1.01 | 1.6 | 3.44 | 0.962 | 2.76 | 0.684 | 3.31 |
| CCGACTGGGGCAAGGTTACCGTAACGCACAGCCA | 0.11 | 0.127 | -0.449 | 0.456 | -1.12 | 1.87 | 2.6 | 3.45 | 0.963 | 2.8 | 3.53 | 3.71 | -0.69 | -1 | -0.362 | 0.043 | -0.221 | 0.745 | -0.534 | 1.69 |
| TCACGGAGGACACGAAGGTCAGAGCTTTCCAGAG | 1.21 | 1.07 | 0.259 | 0.963 | -1.12 | 1.99 | 0.712 | 1.52 | 2.16 | 1.87 | 1.52 | 0.826 | -1.19 | -0.604 | 1.45 | 1.98 | 1.22 | 2.3 | 0.266 | 3.44 |
| TCTCGGAGGACACGAAGCTCAGAGCTTTCCAGAG | 0.39 | -0.167 | -0.771 | -0.53 | -1.25 | -0.0868 | -0.122 | 0.617 | 1.74 | 1.27 | 1.41 | -0.21 | -1.23 | -1.14 | -0.926 | -0.254 | -0.712 | -0.204 | -0.988 | 1.24 |
